Shown are actives, neighbours in structure and some others; about 0.92% of the full set was active somewhere.
Mtb hypoxia inh: inhibitors of hypoxia-regulated fluorescent reporter in Mycobacterium tuberculosis; M. tuberculosis hypoxia-regulated fluorescent reporter, fluorescence; fluorescence inhibition, % (no concentration beside the values); actives 0.1% (n = 300,000); in the data active = fluorescence inhibition mostly above about 23%, no sharp cut-off; inactive = mostly below about 17%
UGM FP inh: inhibitors of M. tuberculosis UDP-galactopyranose mutase; inhibition, % at 10 µM; actives 0.06% (n = 320,000); purified UGM, fluorescence polarization probe displacement; in the data active = inhibition above about 10%, passing the limit was not always enough; inconclusive = no clear call, values can overlap the other calls
Mtb betalactam: beta-lactam sensitization of Mtb H37Rv; M. tuberculosis H37Rv growth with meropenem, percent inhibition; inhibition, % at 25 µM; actives 0.27% (n = 330,000); AID 434955; call rule not given here;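 note: growth measured after seven days incubation then overnight dye step; 0% = bacteria only wells and 100% = bacteria with antibiotic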
Rv3671c inh: inhibits the M. tuberculosis serine protease Rv3671c. P9WHR9. inhibition, % at 5.96 µM. actives 0.048% (n = 320,000). AID 2606;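 note: extracellular domain of Rv3671c used as enzyme; 0% = enzyme with DMSO and 100% = no enzyme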
RecA intein inh: Mtb RecA intein splicing inhibition | P9WHJ3 | cell-free RecA intein splicing, fluorescence | AID 2221 | inhibition, % (concentration not given with the values) | actives 0.75% (n = 290,000); in the data active = inhibition above about 30%; inconclusive = no clear call, values can overlap the other calls;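 note: 0% = vehicle wells and 100% = reference inhibitor control wells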
FadD28 binding: inhibitors of Mycobacterium tuberculosis FadD28 bisubstrate binding; FadD28 bisubstrate probe binding, fluorescence polarization; inhibition, % at 12.5 µM; actives 0.22% (n = 360,000); AID 588549; in the data active = inhibition above about 8.5%, passing the limit was not always enough; inconclusive = no clear call, values can overlap the other calls
Rv3671c cf: confirmation of M. tuberculosis Rv3671c protease inhibitors | actives 40% (n = 140) | shares compounds with Rv3671c inh | inhibition, % at 5.96 µM
DNA intercal FP: DNA intercalation detected by acridine orange polarization counter-screen; shares compounds with UGM FP inh; acridine orange-DNA binding, fluorescence polarization; AC50, µM; actives 60% (n = 35); AID 463198;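 active = fitted AC50 no greater than ten times the top concentration tested, cut at about 17 µM in these data; inconclusive = flat fit with 30 to 70% signal change, or an unreliable fit; inactive = AC50 beyond ten times the top concentration tested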
* hit, by the source's call; ? = inconclusive; / = not tested or not shown. Cut-off read from the data, not from the text of the source, unless noted: active = inhibition above about 38%; inactive = the rest.

SMILES	Mtb hypoxia inh	UGM FP inh	Mtb betalactam	Rv3671c inh	RecA intein inh	FadD28 binding	DNA intercal FP	others
O=c1ccc2c(-c3ccccc3)c3ccc(O)cc3oc-2c1	-37	41*	-2	19	-93	6	0.55*
O=c1cc(-c2c(F)c(F)c(F)c(F)c2F)oc2ccccc12	/	-3	100	2	29	-2	/
Cc1ccc(-c2nnc(SCCC(=O)N3CCOCC3)o2)cc1	19	2	68	5	-1	-2	/
CC1=C(C(N)=O)C(c2cccs2)n2nc(-c3cccc(C)c3)nc2N1 (stereo not drawn)	2	-1	5	43*	-1	-1	/	Rv3671c cf=52*
CCCCCCCCCCCCCCCC[n+]1ccc(/C=N/O)cc1	/	-2	68	59*	/	-2	>35	Rv3671c cf=72*
Cc1cccc(N2C(=O)c3cccc4c(N(C)CCO)ccc(c34)C2=O)c1	-17	3	-1	9	-20	2	>35
CCn1c(SCC(=O)NCCc2ccccc2)nc2c([nH]c3ccccc32)c1=O	1	-1	0	-8	0	-1	/
COc1ccc(Nc2nc(C)c(-c3ccccc3)s2)cc1	0	0	96	7	/	0	/
COc1cc(NC(=O)COC(=O)CNC(=O)c2ccc(C)s2)cc(OC)c1	6	5	-2	14	6	-6	/
O=C(CCCN1C(=O)c2cccc3cccc(c23)C1=O)N1CCN(c2ccccc2)CC1	0	3	1	3	-2	-1	>35
Cc1cc(C)cc(NS(=O)(=O)c2ccc3c(c2)C(C)(C)C(=O)N3C)c1	/	1	?	3	-1	-1	>35
CCOc1cc(C=O)ccc1O	/	/	-2	2	/	-1	/
CS(=O)(=O)N(CC(=O)NCc1ccccc1Cl)C1CCCCC1	13	0	-3	0	-2	-3	/
CC12CCC(C(=O)NCCN3CCCCC3)(CC1=O)C2(C)C (stereo not drawn)	8	-1	4	-9	0	0	/
CC(C)(C)C1CC=C2C(C#N)=C(N)C(C#N)(C#N)C(c3cccs3)C2C1 (stereo not drawn)	/	-1	1	-2	19	/	/
CCOC(=O)N1CCN(c2cc(NCCC(=O)O)c3c4c(onc24)-c2ccccc2C3=O)CC1	4	-30	13	-30	/	15*	>35
CCN(CC)CC(=O)Nc1ccc(/C(C)=N/NC2=NCCN2)cc1	/	1	-3	-10	-1	-2	/
COc1ccc2ccccc2c1C(O)c1nccn1C (stereo not drawn)	-1	39*	-2	13	3	7	>35
COc1ccc2c3c(cccc13)C(=O)CC2	7	79*	5	/	-72	47*	>35
CC1Cc2ccccc2N1C(=O)CSc1ncccn1 (stereo not drawn)	7	4	0	-5	0	-1	>35
